Rows were chosen to be rich in hits. Some 3.9% of all compounds tested hit in one or more screens of this group.
PLC-gamma1 inh: PLC-gamma1 enzyme inhibitors, primary screen, biochemical, fluorescence, purified enzyme. 1-phosphatidylinositol 4,5-bisphosphate phosphodiesterase gamma-1 (Homo sapiens), P19174. fluorogenic substrate. inhibition, % at 12.2 µM. hit rate 0.84% among 370,000. AID 720700, 2013; in the data active = inhibition above about 9.5%
AHR activator: AHR activators, primary screen, cell-based, luminescence, luciferase reporter, human | AHR-responsive luciferase reporter cells | activation, % at 5 µM | hit rate 2.5% among 320,000; in the data active = activation above about 47%;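 note: 0% = vehicle wells and 100% = reference agonist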
HIF act: HIF pathway transcriptional activators, primary screen, cell-based, U2OS HRE-luciferase, luminescence; hit rate 0.32% among 300,000; AID 1910, 2009; activation, % at 7.5 µM (by protocol); U2OS HRE-luciferase reporter; normalized: DMSO 0%, desferrioxamine 100%;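 active = mean activation of at least 10% of the iron chelator positive control signal, with at least half of replicates also reaching 10%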
CR mimetic SO: reduction of superoxide in aged yeast, primary screen, HTS | S. cerevisiae aged cells, superoxide DHE fluorescence; stronger effect = lower value | hit rate 0.18% among 330,000 | AID 2690, 2010 | superoxide response (% of plate mean), % at 10 µM;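 active = superoxide response under a set limit, about three screen SD below normal, cut at about 65% in these data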;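 note: yeast aged for seven days with compound at 30 °C before DHE staining; 100% = average MFI of all compound-treated wells on the plate with controls excluded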
sPLA2-III inh: human group III sPLA2 inhibitors, primary screen, biochemical, QFRET, BODIPY PC-A2 liposome substrate. QFRET BODIPY PC-A2 liposome hydrolysis, fluorescence. inhibition, % at 12.2 µM. hit rate 0.56% among 370,000;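 active = inhibition above mean plus 3 SD of compounds lying within the high and low control bounds, cut at about 19% in these data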;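 note: 0% = median of test compound wells and 100% = no enzyme DMSO wells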
PLCb3 inh: human PLC-beta3 inhibitors, primary screen, biochemical, fluorescence; Purified PLC-beta3, fluorogenic substrate; inhibition, % at 12.2 µM; hit rate 0.18% among 370,000; in the data active = inhibition above about 11%;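 note: 0% = median of compound wells on plate and 100% = full blocker control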
The depositor's hits bear a star.

What do the screens show for `Cc1nc(/N=C(\N)NC(=O)c2ccccc2)nc2ccccc12`?
AHR activator: 63.1*; HIF act: 2.3; CR mimetic SO: 96.3

What do the screens show for `CN(CC(O)COc1ccc2ccccc2c1)C1CCCCC1` (configuration not stated)?
PLC-gamma1 inh: 4.3; AHR activator: 1.7; HIF act: -0.6; CR mimetic SO: 104.2; sPLA2-III inh: -6.0; PLCb3 inh: -5.2

How did Cn1nc(C(F)(F)F)cc1C(=O)Nc1ccc(Cl)cc1 do in these assays?
PLC-gamma1 inh: 8.8; AHR activator: 68.9*; HIF act: -0.1; CR mimetic SO: 113.0; sPLA2-III inh: 6.1; PLCb3 inh: -3.0

What do the screens show for `O=C(Cn1c(Cc2ccccc2)nc2ccccc21)NCc1ccc2c(c1)OCO2`?
PLC-gamma1 inh: 0.9; AHR activator: 3.4; HIF act: 137.1*; CR mimetic SO: 106.8; sPLA2-III inh: 7.4; PLCb3 inh: -2.5

How did O=C(CSc1ncccn1)N1CCN(S(=O)(=O)c2ccccc2)CC1 do in these assays?
PLC-gamma1 inh: 3.4; AHR activator: 2.1; HIF act: 0.0; CR mimetic SO: 108.8; sPLA2-III inh: 4.2; PLCb3 inh: -8.5

How did Cc1cc(NCCCn2ccnc2)n2ncc(-c3ccc(Cl)cc3)c2n1 do in these assays?
PLC-gamma1 inh: inactive; AHR activator: 125.9*; HIF act: -1.2; CR mimetic SO: 109.1; sPLA2-III inh: -29.1; PLCb3 inh: inactive

Results for Cc1ccc(NC(=O)CSc2ccc3nnc(-c4cccnc4)n3n2)cc1 ?
PLC-gamma1 inh: -0.2; AHR activator: 63.1*; HIF act: -0.3; CR mimetic SO: 97.8; sPLA2-III inh: -4.2; PLCb3 inh: -2.5

Results for CCSc1nc2sc3c(c2c(=O)[nH]1)CCc1ccccc1-3 ?
PLC-gamma1 inh: 0.9; AHR activator: 56.6*; HIF act: -0.2; CR mimetic SO: 106.3; sPLA2-III inh: -3.1; PLCb3 inh: 0.3

What do the screens show for `O=C1C2C3c4ccccc4C(c4ccccc43)C2C(=O)N1Cc1ccccn1` (configuration not stated)?
PLC-gamma1 inh: 1.9; AHR activator: -2.5; HIF act: 0.7; CR mimetic SO: 112.7; sPLA2-III inh: -7.4; PLCb3 inh: 0.5

Results for CCOC(=O)[C@@]12CCCC=C1N(CCc1ccc(Cl)cc1)C(=O)[C@H]2CC(=O)NCc1cccs1 ?
PLC-gamma1 inh: -0.8; sPLA2-III inh: -10.1; PLCb3 inh: 2.8

What do the screens show for `O=C(NCc1ccco1)c1cc2nc(-c3ccc4c(c3)OCO4)cc(C(F)(F)F)n2n1`?
PLC-gamma1 inh: -238.9; AHR activator: 63.1*; HIF act: 0.0; CR mimetic SO: 95.9; sPLA2-III inh: -2.3; PLCb3 inh: -298.5

What do the screens show for `Cc1ccc(NC(=O)c2ccc(OC(=O)COc3cccc(Cl)c3)cc2)cc1`?
PLC-gamma1 inh: 1.2; AHR activator: 10.9; HIF act: 3.4; CR mimetic SO: 105.3; sPLA2-III inh: -15.1; PLCb3 inh: 0.7

How did CC(C)[C@@H]1OC(=O)[C@@H]2CCCN2C(=O)[C@H](C)OC(=O)[C@H](C)[C@@H](C(C)C)NC(=O)[C@@H]2CCCN2C(=O)[C@H]([C@H](C)Cc2ccccc2)NC(=O)[C@@H]2CCCN2C(=O)[C@@H](C(C)C)N(C)C1=O do in these assays?
PLC-gamma1 inh: -0.8; sPLA2-III inh: -6.8; PLCb3 inh: 0.6

Results for N#CCn1c2ccccc2c2nc3ccccc3nc21 ?
PLC-gamma1 inh: -83.2; AHR activator: 46.7; HIF act: 1.1; CR mimetic SO: 92.3; sPLA2-III inh: -2.2; PLCb3 inh: -123.7

How did Cc1ccc(-c2nc3ccccc3c(=O)n2NC(=O)c2cccs2)cc1 do in these assays?
PLC-gamma1 inh: 2.4; AHR activator: 51.7*; HIF act: -0.3; CR mimetic SO: 108.3; sPLA2-III inh: -4.5; PLCb3 inh: 5.8

How did Cc1ccsc1/C=C1\CCc2ccccc2C1=O do in these assays?
PLC-gamma1 inh: -3.9; AHR activator: 49.9*; HIF act: -3.5; CR mimetic SO: 102.2; sPLA2-III inh: -0.4; PLCb3 inh: -2.0

Results for Cc1ncc([N+](=O)[O-])n1Cc1ccccc1 ?
PLC-gamma1 inh: 4.5; AHR activator: -1.6; HIF act: -0.5; CR mimetic SO: 109.0; sPLA2-III inh: 0.3; PLCb3 inh: 4.1

Screening data deposited in PubChem BioAssay by several laboratories.
